Experimental findings from ChEMBL document CHEMBL3988442, “University of Dundee, Small-Polar-MMV Screening Library” (2021) are described below.

For some of these results: Potency and affinity values are given separately.

Holding throughout (set-up): scale not given: direction of the effect not stated beside the values
Assay [1] has as its target Protein translocase subunit SecA (Escherichia coli (strain K12)) (UniProt P10408). The assay can be described thus: Assay to Identify E. coli SecA ATPase Inhibitors. Format: functional. As to conditions: 30 µM.
The target in assay [2] is T1, Ubiquitin-activating enzyme e1, putative (Leishmania donovani (strain BPK282A1)) (UniProt E9BSI1).
T1 sequence (whole entry): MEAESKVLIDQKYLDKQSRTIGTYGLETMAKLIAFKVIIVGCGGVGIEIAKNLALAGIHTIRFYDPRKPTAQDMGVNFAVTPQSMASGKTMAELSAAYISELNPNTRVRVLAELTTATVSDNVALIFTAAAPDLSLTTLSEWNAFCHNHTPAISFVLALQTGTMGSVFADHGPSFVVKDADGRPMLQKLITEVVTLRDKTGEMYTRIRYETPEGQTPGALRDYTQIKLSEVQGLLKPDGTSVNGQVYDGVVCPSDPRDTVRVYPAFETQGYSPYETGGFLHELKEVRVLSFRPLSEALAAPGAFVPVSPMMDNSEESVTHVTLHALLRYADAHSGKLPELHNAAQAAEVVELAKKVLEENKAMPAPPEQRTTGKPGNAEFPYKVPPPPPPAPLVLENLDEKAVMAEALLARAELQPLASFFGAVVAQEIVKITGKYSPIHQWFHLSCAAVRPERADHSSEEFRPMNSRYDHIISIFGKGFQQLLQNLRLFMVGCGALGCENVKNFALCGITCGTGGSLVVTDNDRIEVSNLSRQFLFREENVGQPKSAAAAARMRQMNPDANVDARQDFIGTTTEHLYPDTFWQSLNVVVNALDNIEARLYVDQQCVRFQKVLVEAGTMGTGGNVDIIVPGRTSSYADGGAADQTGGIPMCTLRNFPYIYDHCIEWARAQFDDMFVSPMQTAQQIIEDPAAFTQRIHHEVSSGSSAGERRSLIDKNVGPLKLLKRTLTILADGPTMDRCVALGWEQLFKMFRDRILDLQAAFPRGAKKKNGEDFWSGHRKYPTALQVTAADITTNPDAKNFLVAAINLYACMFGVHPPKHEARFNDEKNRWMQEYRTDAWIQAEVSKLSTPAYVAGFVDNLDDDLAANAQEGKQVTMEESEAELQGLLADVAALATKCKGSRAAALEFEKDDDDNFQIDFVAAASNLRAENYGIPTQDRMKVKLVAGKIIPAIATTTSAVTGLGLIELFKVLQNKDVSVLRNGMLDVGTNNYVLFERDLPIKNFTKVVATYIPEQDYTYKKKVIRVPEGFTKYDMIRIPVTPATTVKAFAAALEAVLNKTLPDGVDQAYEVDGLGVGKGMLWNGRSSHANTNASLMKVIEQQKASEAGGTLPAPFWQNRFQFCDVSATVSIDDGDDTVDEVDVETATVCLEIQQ
The assay can be described thus: Leishmania donovani Ubiquitin Activating Enzyme (LdE1). It is filed as functional. As to conditions: 30 µM.

In assay [3] the target is AMP-activated protein kinase, AMPK (Homo sapiens) (UniProt P54646+O43741+P54619+Q9UGJ0+Q9Y478+Q13131+Q9UGI9). The assay can be described thus: AMP-dependent Kinase enzyme assay. An in vitro enzyme assay that detects ADP turnover that is directly proportional to AMPK activity. This uses naive AMPK that is activated during the assay with MK-8722. It is filed as functional. The conditions noted are these: 30 µM.

In assay [4] the target is Sialic acid-binding Ig-like lectin 9 (Homo sapiens) (UniProt Q9Y336). The assay can be described thus: Hs-Siglec9 ALPHAscreen SOP 20170721. As to conditions: 10 µM.
Sequence of Sialic acid-binding Ig-like lectin 9 (Homo sapiens) (Q9Y336 whole entry): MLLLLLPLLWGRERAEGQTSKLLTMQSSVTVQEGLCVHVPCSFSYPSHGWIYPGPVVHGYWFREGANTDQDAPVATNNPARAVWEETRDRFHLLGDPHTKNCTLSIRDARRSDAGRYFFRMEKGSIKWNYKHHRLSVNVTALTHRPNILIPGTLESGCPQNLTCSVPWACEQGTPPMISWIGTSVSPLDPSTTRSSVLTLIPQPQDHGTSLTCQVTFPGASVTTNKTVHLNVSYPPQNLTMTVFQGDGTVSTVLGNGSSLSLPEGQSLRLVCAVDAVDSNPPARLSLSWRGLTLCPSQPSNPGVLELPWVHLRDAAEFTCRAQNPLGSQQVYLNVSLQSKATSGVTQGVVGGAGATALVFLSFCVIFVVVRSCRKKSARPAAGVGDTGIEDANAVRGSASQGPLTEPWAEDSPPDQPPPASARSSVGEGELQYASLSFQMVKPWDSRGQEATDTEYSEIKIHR
Assay [5] relates to Trypanosoma cruzi. The assay can be described thus: Trypanosoma cruzi phosphomannomutase and mannose-1-phosphate guanylyltransferase assay. It is filed as functional. The conditions noted are these: 10 µM.
The target of assay [6] is T2, Arginase-2, mitochondrial (Homo sapiens) (UniProt P78540).
T2 sequence (whole entry): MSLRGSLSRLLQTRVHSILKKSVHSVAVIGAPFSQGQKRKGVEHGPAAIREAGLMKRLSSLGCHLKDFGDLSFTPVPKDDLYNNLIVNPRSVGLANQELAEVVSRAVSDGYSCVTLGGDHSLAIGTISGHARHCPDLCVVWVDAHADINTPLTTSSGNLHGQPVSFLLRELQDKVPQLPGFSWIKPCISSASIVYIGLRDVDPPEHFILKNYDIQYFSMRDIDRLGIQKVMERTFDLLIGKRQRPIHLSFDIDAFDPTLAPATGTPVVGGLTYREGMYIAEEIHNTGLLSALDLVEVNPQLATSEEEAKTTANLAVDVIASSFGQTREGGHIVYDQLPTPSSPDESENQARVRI
Kind of assay: in vitro enzyme assay to detect the production of urea directly proportional to the activity of Arginase II. Further: in the data most compounds retested in dose-response had high values. It is filed as functional. The conditions noted are these: 33.3 µM.

For assay [7], the target named is T3, Proteasome subunit beta (Trypanosoma cruzi) (UniProt O96673).
T3 sequence (whole entry): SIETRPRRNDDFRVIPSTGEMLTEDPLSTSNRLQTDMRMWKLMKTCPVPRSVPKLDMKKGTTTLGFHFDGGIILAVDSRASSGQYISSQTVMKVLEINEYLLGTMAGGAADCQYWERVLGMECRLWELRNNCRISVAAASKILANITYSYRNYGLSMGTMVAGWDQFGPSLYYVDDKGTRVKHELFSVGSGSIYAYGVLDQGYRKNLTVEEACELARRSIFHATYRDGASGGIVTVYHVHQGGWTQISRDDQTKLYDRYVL
Kind of assay: Trypanosoma cruzi proteasome chymotrypsin-like activity (TcProtChymo) assay. Further: in the data most compounds retested in dose-response had high values. It is filed as functional. The conditions noted are these: 9.37 µM.

The species named for assay [8] is Homo sapiens. The assay can be described thus: To identify inhibition of the IFN signalling (Jak-Stat) pathway via expression of an eGFP reporter gene under the control of an IFN-stimulated response element (ISRE) containing MxA promoter. It is filed as functional. As to conditions: 30 µM.
In assay [9] the target is T4, Tyrosyl-tRNA synthetase, putative (Trypanosoma cruzi (strain CL Brener)) (UniProt Q4DSP6).
T4 sequence (whole entry): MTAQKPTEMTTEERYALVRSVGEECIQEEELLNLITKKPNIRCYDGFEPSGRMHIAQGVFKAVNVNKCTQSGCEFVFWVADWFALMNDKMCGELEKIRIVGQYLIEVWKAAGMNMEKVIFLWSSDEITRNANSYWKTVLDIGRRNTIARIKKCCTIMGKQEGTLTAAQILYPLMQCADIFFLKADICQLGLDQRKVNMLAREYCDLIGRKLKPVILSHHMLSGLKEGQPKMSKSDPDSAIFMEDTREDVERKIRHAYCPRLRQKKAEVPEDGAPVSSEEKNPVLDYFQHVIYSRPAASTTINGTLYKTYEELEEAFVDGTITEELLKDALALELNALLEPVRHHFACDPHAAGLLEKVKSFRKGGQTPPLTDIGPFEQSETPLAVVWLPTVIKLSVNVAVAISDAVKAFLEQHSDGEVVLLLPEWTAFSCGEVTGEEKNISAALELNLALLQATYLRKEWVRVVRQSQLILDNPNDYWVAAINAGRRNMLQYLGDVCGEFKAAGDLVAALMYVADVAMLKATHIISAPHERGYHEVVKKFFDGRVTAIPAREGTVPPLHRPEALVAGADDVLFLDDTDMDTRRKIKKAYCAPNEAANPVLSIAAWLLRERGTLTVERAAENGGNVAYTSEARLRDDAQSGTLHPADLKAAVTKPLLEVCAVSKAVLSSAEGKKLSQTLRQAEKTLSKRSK
The assay can be described thus: Trypanosoma cruzi tyrosyl tRNA synthetase (TcYRS) _High Tyrosine SOP. Further: in the data most compounds retested in dose-response had high values. It is filed as functional. As to conditions: 30 µM.

The target of assay [10] is T4, Tyrosyl-tRNA synthetase, putative (Trypanosoma cruzi (strain CL Brener)). The assay can be described thus: Trypanosoma cruzi tyrosyl tRNA synthetase (TcYRS) SOP. It is filed as functional. The conditions noted are these: 30 µM.
The target of assay [11] is Chromo domain-containing protein 1 (Saccharomyces cerevisiae (strain ATCC 204508 / S288c) (Baker's yeast)) (UniProt P32657). The assay can be described thus: ScCHD-1 Enzyme Inhibition Assay. Further: in the data most compounds retested in dose-response had high values. It is filed as functional. As to conditions: 30 µM.
Sequence of Chromo domain-containing protein 1 (Saccharomyces cerevisiae (strain ATCC 204508 / S288c) (Baker's yeast)) (P32657 whole entry, the tested form may be a part): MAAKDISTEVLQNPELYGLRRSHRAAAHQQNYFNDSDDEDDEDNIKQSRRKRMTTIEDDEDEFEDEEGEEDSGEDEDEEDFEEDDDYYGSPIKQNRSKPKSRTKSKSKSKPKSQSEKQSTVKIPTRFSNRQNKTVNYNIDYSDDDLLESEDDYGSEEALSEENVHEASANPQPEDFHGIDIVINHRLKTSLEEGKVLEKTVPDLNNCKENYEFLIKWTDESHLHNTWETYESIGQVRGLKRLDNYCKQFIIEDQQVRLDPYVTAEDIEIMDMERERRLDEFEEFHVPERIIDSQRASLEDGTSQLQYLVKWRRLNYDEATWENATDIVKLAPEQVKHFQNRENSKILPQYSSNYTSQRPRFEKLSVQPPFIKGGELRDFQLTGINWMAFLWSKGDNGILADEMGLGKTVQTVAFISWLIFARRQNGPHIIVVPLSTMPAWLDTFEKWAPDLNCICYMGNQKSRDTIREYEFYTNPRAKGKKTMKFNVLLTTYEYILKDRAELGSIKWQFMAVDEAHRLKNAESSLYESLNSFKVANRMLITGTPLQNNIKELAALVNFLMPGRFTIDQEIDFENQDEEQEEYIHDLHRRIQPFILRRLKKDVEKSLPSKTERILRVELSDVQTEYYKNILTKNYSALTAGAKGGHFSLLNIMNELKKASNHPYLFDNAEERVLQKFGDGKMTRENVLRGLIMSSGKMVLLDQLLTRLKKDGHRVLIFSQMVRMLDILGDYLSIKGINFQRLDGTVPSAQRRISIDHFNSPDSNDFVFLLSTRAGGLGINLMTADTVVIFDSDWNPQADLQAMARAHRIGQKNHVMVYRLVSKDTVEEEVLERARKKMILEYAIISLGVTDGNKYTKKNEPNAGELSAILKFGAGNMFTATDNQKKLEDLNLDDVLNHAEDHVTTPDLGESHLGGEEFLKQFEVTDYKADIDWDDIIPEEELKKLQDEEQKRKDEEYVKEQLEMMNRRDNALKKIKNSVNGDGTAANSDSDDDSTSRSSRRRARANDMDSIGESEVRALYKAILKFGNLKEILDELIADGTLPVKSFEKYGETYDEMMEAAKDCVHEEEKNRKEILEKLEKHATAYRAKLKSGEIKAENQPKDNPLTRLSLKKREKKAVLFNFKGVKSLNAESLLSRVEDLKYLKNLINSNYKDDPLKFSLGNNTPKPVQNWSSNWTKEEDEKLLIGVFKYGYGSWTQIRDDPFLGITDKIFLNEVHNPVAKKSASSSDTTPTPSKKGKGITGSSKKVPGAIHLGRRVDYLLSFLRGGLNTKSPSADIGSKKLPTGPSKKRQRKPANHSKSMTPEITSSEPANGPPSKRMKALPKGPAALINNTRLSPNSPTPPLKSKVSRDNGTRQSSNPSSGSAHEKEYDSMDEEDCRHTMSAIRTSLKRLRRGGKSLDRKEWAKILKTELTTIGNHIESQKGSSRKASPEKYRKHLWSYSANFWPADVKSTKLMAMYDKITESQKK

Sequence of Protein translocase subunit SecA (Escherichia coli (strain K12)) (P10408 whole entry): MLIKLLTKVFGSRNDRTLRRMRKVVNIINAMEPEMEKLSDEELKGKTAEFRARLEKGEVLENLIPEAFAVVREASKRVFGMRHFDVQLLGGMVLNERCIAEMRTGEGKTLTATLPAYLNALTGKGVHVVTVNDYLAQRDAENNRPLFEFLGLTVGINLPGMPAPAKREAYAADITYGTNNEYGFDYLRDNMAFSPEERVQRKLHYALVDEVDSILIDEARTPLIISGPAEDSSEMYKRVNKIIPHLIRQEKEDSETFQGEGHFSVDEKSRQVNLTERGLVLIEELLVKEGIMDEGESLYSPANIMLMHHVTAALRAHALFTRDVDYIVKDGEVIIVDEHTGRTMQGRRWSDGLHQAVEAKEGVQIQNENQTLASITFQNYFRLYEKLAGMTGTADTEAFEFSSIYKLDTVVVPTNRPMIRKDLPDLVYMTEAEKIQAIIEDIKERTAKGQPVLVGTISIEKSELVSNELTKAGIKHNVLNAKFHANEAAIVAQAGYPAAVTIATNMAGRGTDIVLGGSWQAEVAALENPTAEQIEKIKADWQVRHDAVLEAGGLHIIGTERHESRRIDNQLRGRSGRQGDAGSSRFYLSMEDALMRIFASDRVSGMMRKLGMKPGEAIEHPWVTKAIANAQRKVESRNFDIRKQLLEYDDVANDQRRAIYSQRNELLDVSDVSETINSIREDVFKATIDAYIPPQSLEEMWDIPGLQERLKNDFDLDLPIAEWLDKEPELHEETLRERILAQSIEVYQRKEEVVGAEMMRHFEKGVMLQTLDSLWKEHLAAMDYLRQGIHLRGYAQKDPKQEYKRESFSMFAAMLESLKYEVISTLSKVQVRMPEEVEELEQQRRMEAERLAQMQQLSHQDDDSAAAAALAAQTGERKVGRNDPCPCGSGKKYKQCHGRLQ

For the compound `CSc1ncccc1C(=O)N1C[C@H]2CC[C@@H]1CN(c1ncccn1)C2`, the Percent Effect in assay [1] is -4.71%; in assay [2], 7.79%; in [3] it was 4.3%; in [4], 12.7%; in assay [5], 1.87%; in assay [6], -31.7%. Further, the Percent Effect is 6.82% in assay [7]; -0.196% in [8]; 7.53% in assay [9]; 11.1% in assay [10]; -5.74% in [11].

Take `O=C(Cc1ccc(F)cc1)NCCNCC1CNc2ccnn2C1` (stereo unspecified): the Percent Effect in [1] was -1.32%; in assay [2] it was 18.9%; in assay [3], -4.44%; in assay [4], 24.8%; in assay [5], 10.8%; in [6], 10%. For the same compound, the Percent Effect in assay [7] is 6.72%; in [8], 2.03%; in assay [9] it was 8.99%; in [10], 17.1%; in [11], -7.92%.

Turning to `Cc1cc(N2CCN(CCO)CC2)nc(-c2ccncc2)n1`, the Percent Effect was -0.472% in assay [1]; 5.26% in assay [2]; 0.962% in [3]; -2.69% in assay [4]; -0.876% in assay [5]; -8.28% in assay [6]. In addition, the Percent Effect was 21.6% in assay [7]; -0.921% in [8]; 7.45% in [9]; 7.79% in assay [10]; -4.96% in [11].

Regarding `CN1CCC(C(=O)NCc2nncn2-c2ccccc2)CC1=O` (stereo unspecified), the Percent Effect in assay [1] was -2.63%; in assay [2], 5.41%; in [3], -5.14%; in assay [4], 5.74%; in [5], -3.87%; in [6], -2%. The Percent Effect was 0% in assay [7]; 13.5% in [8]; 4.43% in assay [9]; 1.24% in assay [10]; -2.07% in [11].

In the case of `CNc1cc(N2CCCC2CNCc2ccccn2)ncn1` (stereo unspecified), the Percent Effect in [1] was -1.73%; in assay [2], 13.5%; in assay [3] it was -11.7%; in [4], -3.49%; in assay [5] it was -2.93%; in assay [6], -2.08%. For the same compound, the Percent Effect was 16% in [7]; 24.8% in assay [8]; 11.9% in assay [9]; 11% in assay [10]; 26.6% in assay [11].

Regarding `CNc1cc2c(nn1)CCN(C(=O)c1ccc(-n3nccc3C)cc1)C2`, the Percent Effect in assay [1] was -3.9%; in [2], 7.79%; in [3], -0.653%; in assay [4], -3.32%; in assay [5] it was 6.56%; in [6], -1.9%. Also, the Percent Effect in [7] was 11.4%; in assay [8] it was 14.4%; in assay [9], 6.67%; in assay [10], 9.41%; in assay [11] it was -16.2%.

Consider `COc1c(C2CCCN2C(=O)c2ccc3cc[nH]c3c2)c(C)nn1C` (stereo unspecified), for which the Percent Effect was -4% in assay [1]; 18.2% in [2]; 1.47% in [3]; -0.102% in assay [4]; 7.93% in [5]; -4.42% in assay [6]. Also, the Percent Effect was 7.68% in [7]; 3.62% in assay [8]; 4.76% in assay [9]; 14.1% in [10]; -21.5% in [11].

Consider `CC(CN1CCCC1)C(=O)N1CCC(c2nccn2CC2CC2)CC1` (stereo unspecified), for which the Percent Effect was -4.31% in assay [1]; 13.5% in assay [2]; -3.47% in assay [3]; 27.7% in assay [4]; 10.2% in assay [5]; 2.86% in [6]. For the same compound, the Percent Effect in [7] is 16.2%; in assay [8], 5.41%; in assay [9] it was 7.94%; in assay [10] it was 21.9%; in assay [11], -11.2%.

`CCn1ccnc1-c1nc2cc(S(=O)(=O)N3CCCC3)ccc2n1C`: the Percent Effect in [1] was -6.04%; in [2] it was 0%; in assay [3] it was 3.54%; in assay [4], 25.2%; in assay [5], 4.31%; in assay [6], 6.36%. Further, the Percent Effect in assay [7] was 4.97%; in assay [8], 2.47%; in [9], 3.23%; in [10] it was 10%; in assay [11] it was 100%.

In the case of `CC(C)c1nnc2n1CCN(CC(=O)Nc1nncs1)C2`, the Percent Effect in assay [1] is -0.203%; in assay [2], 13%; in [3], 1.97%; in assay [4], -3.59%; in assay [5] it was 5.19%; in assay [6], 5.68%. Also, the Percent Effect was 8% in [7]; -15.7% in assay [8]; 2.86% in assay [9]; 14.1% in assay [10]; -14.6% in assay [11].

As to `CC(C)c1nnc2n1CCN(C(=O)CN1Cc3ccccc3C1=O)C2`, the Percent Effect is -6.1% in assay [1]; 2.63% in assay [2]; -4.36% in assay [3]; 2.22% in assay [4]; 6.2% in assay [5]; -0.383% in [6]. Besides, the Percent Effect in assay [7] is 4.34%; in assay [8], 6.89%; in [9], 9.31%; in [10], 17.1%; in assay [11], -12.6%.
